Hit rate of the full screen: of about 310,000 compounds, about 14,000 (4.5%) showed an effect of 50% or more. Effects have a minus sign here. The entries come from a sample that favours strong results as a whole.
target: human ether-à-go-go-related gene (hERG) potassium channel (human, UniProt Q12809); experiment: primary screen, population patch clamp on CHO cells stably expressing hERG; higher = less effect of the substance
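Further: peak tail current of the secondary pulse compared with the same well before compound.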

human ether-à-go-go-related gene (hERG) potassium channel, sequence (Q12809 whole entry, looked up): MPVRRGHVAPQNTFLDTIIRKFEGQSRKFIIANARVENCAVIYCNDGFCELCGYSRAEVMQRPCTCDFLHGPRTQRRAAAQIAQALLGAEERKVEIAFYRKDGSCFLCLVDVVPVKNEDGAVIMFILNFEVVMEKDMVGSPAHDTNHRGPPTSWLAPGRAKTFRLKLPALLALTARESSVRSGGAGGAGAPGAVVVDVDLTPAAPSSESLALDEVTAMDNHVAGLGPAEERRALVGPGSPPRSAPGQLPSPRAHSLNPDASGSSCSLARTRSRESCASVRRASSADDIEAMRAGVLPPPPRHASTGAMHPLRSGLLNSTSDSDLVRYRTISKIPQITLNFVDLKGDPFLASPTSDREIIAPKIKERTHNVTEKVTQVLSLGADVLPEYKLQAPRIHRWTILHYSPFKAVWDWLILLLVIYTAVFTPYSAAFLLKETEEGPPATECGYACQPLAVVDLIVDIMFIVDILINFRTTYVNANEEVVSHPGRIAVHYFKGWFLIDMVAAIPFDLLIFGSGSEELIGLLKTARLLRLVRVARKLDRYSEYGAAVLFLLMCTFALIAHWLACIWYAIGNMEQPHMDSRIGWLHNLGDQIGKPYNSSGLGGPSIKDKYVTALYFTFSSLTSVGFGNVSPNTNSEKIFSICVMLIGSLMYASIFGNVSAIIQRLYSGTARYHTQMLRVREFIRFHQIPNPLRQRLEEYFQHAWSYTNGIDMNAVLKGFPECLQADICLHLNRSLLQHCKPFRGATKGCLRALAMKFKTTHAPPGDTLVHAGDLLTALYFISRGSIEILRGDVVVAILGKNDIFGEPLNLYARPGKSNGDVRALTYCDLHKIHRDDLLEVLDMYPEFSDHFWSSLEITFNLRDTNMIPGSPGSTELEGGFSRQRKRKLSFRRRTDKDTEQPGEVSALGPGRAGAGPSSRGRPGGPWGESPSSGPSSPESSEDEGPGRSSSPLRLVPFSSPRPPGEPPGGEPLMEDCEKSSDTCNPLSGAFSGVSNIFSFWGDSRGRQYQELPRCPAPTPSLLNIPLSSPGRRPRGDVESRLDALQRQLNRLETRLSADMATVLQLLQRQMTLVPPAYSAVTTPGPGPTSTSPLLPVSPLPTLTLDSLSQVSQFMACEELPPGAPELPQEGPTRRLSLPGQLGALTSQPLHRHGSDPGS

| Compound | hERG current change (%, negative = inhibition) at 10uM [%] |
| --- | --- |
| COC(=O)C1=C(C(=O)OC)[C@@H]2N(C)c3ccccc3[C@@]23C[C@@H](C(=O)OC)N(C(=O)c2ccc(Br)cc2)C3=N1 | -1.06 |
| O=C(/C=C/c1ccccc1[N+](=O)[O-])OCC(=O)N1CCCC1 | 12 |
| CCc1ccc(OCC(=O)N2CCN=C2c2ccccc2)cc1 | -5.36 |
| CCn1cc(CN2CCC(C(=O)Nc3cccc(-c4cscn4)c3)CC2)cn1 | -15.4 |
| O=C(NCc1ccccn1)C1(C(F)(F)F)C/C(=C\CCO)CCCO1 (centres unmarked) | 6.37 |
| CCOC(=O)c1cn2nc(Oc3ccc(OC)cc3)ccc2n1 | 4.29 |
| COc1ccccc1N1CCN(CC(O)COc2c(OC)cccc2OC)CC1.Cl (centres unmarked) | -48.4 |
| CCCCNC(=O)CNC(=S)N(CCCN1CCOCC1)Cc1cccs1 | -27.4 |
| COc1ccc(-c2nc(CN3CCC(C(=O)N4CCOCC4)CC3)c(C)o2)cc1C | -6.98 |
| CCN(CC)C(C(=O)Nc1ccc(C(C)C)cc1)c1ccc2c(c1)OCO2 (centres unmarked) | -9.99 |
| O=C(COC(=O)C1CCC1)Nc1ccccc1Sc1ccccc1 | 7.34 |
| Br.COc1ccc(CNCc2ccc(F)cc2)c(OC)c1 | -79 |
| O=C(CSc1nnnn1C1CCCCC1)NNC(=O)c1ccco1 | 11.3 |
| CCOc1ccc(/C(O)=C2/C(=O)C(=O)N(CC3CCCO3)C2c2ccco2)cc1 (centres unmarked) | 14.2 |
| CCCCN(C(=O)c1ccco1)C1CCS(=O)(=O)C1 (centres unmarked) | 0.36 |
| Cc1ccc(NC(=O)Cn2c(=O)cnc3ccccc32)cc1S(=O)(=O)N1CCOCC1 | -30.4 |
| Cc1n[nH]c(=O)n1-c1ccc(C(C)C)cc1 | 18.4 |
| CC(=O)N1CCN(C(=O)c2ccc(OC3CCN(CCc4ccccc4)CC3)cc2)CC1 | 15.6 |
| O=C(NN1CCOCC1)c1sc2cccc(F)c2c1Cl | 9.93 |
| CCN(CC)CC(=O)NC1CCCc2c1cnn2-c1cc(F)cc(F)c1 (centres unmarked) | -9.77 |
| CSc1ccc(S(=O)(=O)N(CC(=O)NCc2ccccn2)c2ccc(C)cc2)cc1 | -59.3 |
| C=CCN(CC=C)S(=O)(=O)c1ccc(NC(=S)NC(=O)/C=C/c2cccc3ccccc23)cc1 | 1.52 |
| O=C(CN1CCN(CCC(=O)Nc2ccccc2F)CC1)Nc1ccc(F)cc1 | -72.6 |

— paper PMC4336329 (PLoS ONE, 2015)
